The source of these data is PubChem BioAssay (NCATS).

Inconclusive results are not listed. Unmarked numbers belong to inactive results. The source made the active and inactive calls. Calls come from the whole dose curve; as a rule, active = well fitted curve in the direction sought with a large enough effect; inconclusive = small, poorly fitted or top-dose-only effect, or another doubt; inactive = no such curve, though single readings can be large; an effect the other way counts as inactive or inconclusive.

One assay relates to CAOV3. Kind of assay: Primary qHTS to identify gynecologic anti-cancer compounds using libraries of approved drugs and bioactive compounds (AID 1345084). Note: nearly all actives have a fitted effect of over 55% in size. The conditions noted are these: Gynecologic cancer cell panel viability, ATPlite luminescence, 48 h; series mostly up to 57.5 µM. The procedure, abridged:
(§1)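 Cells, 1,000 per well, plated 16 h, then exposed 48 h at 37 C to compounds. Viability by ATPlite luminescence after 15 min at room temperature.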

The test system of a further assay is CASKI. Described as above. To be noted: Gynecologic cancer cell panel viability, ATPlite luminescence, 48 h; series mostly up to 57.5 µM. The procedure, abridged:
as §1
Background: Cellular ATP, detected with luciferase, serves as a proxy for viable cell number.

In the next assay the test system is Es-2. Described as above. The conditions noted are these: Gynecologic cancer cell panel viability, ATPlite luminescence, 48 h; series mostly up to 57.5 µM. In short, it runs like this:
as §1

In a further assay the test system is HeLa. Described as above. To be noted: Gynecologic cancer cell panel viability, ATPlite luminescence, 48 h; series mostly up to 57.5 µM. The procedure, abridged:
as §1

Another assay concerns OV90. Described as above. To be noted: Gynecologic cancer cell panel viability, ATPlite luminescence, 48 h; series mostly up to 57.5 µM. The procedure, abridged: as §1
The next assay concerns Tov-21-G. The assay is described as above. The conditions noted are these: Gynecologic cancer cell panel viability, ATPlite luminescence, 48 h; series mostly up to 57.5 µM. The procedure, abridged:
as §1

The nature of assay [1]: Drug repurposing screens with cells derived from glioblastoma tumor samples (AID 1345199). Note: nearly all actives have a fitted effect of over 40% in size. The conditions noted are these: GBM patient neurospheres viability, ATP luminescence, 48 h. The procedure, abridged:
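Four patient lines of CD133+ GBM neurospheres were screened at several concentrations; hits were retested in those lines plus three slower-growing GBM lines, using 48-hour treatment and ATP-based viability.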

The next assay deals with MCC-13. Kind of assay: qHTS assay to identify novel small-molecules to repurpose for Merkel cell carcinoma treatment (AID 1296009). Note: nearly all actives have a fitted effect of over 60% in size. The conditions noted are these: MCC and control cell lines, CellTiter-Glo viability, 72 h; series mostly up to 46 µM. In short, it runs like this: (§2)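 qHTS format: cells treated with library compounds in DMSO across 8 (NPC) or 11 (MIPE) concentrations. Readout after 72 hr at 37 degree celsius was CellTiter-Glo luminescence.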
For orientation: Quantitative high-throughput screening tests each substance at several concentrations.

In the next assay the test system is MCC-26. Described as above. To be noted: MCC and control cell lines, CellTiter-Glo viability, 72 h; series mostly up to 46 µM. The procedure, abridged: as §2
The next assay deals with MKL-2. Described as above. To be noted: MCC and control cell lines, CellTiter-Glo viability, 72 h; series mostly up to 46 µM. The procedure, abridged:
as §2

The subject of another assay is C33A. Kind of assay: Primary qHTS to identify gynecologic anti-cancer compounds using libraries of approved drugs and bioactive compounds (AID 1345084). Note: nearly all actives have a fitted effect of over 55% in size. To be noted: Gynecologic cancer cell panel viability, ATPlite luminescence, 48 h; series mostly up to 57.5 µM. The procedure, abridged:
as §1

In the next assay the test system is Hek293T. The description is as above. To be noted: Gynecologic cancer cell panel viability, ATPlite luminescence, 48 h, control line for the selectivity index; series mostly up to 57.5 µM. In short, it runs like this: as §1
A further assay concerns JEG-3. The assay is described as above. The conditions noted are these: Gynecologic cancer cell panel viability, ATPlite luminescence, 48 h; series mostly up to 57.5 µM. The procedure, abridged:
as §1

Another assay relates to PA-1. The assay is described as above. To be noted: Gynecologic cancer cell panel viability, ATPlite luminescence, 48 h; series mostly up to 57.5 µM. The procedure, abridged: as §1
In a further assay the test system is SKOV3. The assay is described as above. The conditions noted are these: Gynecologic cancer cell panel viability, ATPlite luminescence, 48 h; series mostly up to 57.5 µM. The procedure, abridged: as §1
The next assay has as its system Tov112D. The assay is described as above. To be noted: Gynecologic cancer cell panel viability, ATPlite luminescence, 48 h; series mostly up to 57.5 µM. The procedure, abridged:
as §1

For a further assay, the system named is MKL-1. Kind of assay: qHTS assay to identify novel small-molecules to repurpose for Merkel cell carcinoma treatment (AID 1296009). Note: nearly all actives have a fitted effect of over 60% in size. To be noted: MCC and control cell lines, CellTiter-Glo viability, 72 h; series mostly up to 46 µM. In short, it runs like this:
as §2

The subject of a further assay is UISO. The description is as above. To be noted: MCC and control cell lines, CellTiter-Glo viability, 72 h; series mostly up to 46 µM. In short, it runs like this: as §2
A further assay concerns WaGa. Described as above. To be noted: MCC and control cell lines, CellTiter-Glo viability, 72 h; series mostly up to 46 µM. In short, it runs like this:
as §2

The mark [2] stands for this setting: at 46.1 µM (top of the series), tumour line C.
[3] abbreviates: at 45.9 µM (top of the series), tumour line B.
The mark [4] stands for this setting: at 45.9 µM (top of the series), tumour line D.
% is set by controls: 0 for no effect and ±100 for the full control effect; potency is the fitted concentration of half-maximal effect.

On to `CC(C)COCC(CN(Cc1ccccc1)c1ccccc1)N1CCCC1` (stereo unspecified), for which the Potency is 25.1 µM (active) in the assay on CAOV3, 25.1 µM (active) with OV90, 11.2 µM (active) in [1] (tumour line A) and 11.2 µM (active) in assay [1] (tumour line D). Besides, the Potency entry in the assay on CASKI, in the assay with Es-2, in the assay with HeLa and in the assay on Tov-21-G was “inactive” in each case. The activity, negative = cell killing in [1] (setting [2]) is -7.32%.

For the molecule `O=c1[nH]c(=O)n([C@H]2C[C@H](O)[C@@H](CO)O2)cc1Br`, the Potency result with MCC-13, with MCC-26, with MKL-2, in the assay on C33A, with CASKI and with Es-2 was “inactive” throughout. Also, the Potency result in the assay with HeLa, in the assay with Hek293T, in the assay with JEG-3, in the assay on OV90, with PA-1 and with SKOV3 was “inactive” each time. The Potency entry in the assay with Tov-21-G and in the assay on Tov112D was “inactive” in each case. Moreover, the activity, negative = cell killing is -18.1% in assay [1] (setting [3]), 7.04% in assay [1] (setting [4]) and -12.6% in assay [1] (setting [2]).

As for `c1cc(CN2CCCCC2)cc(OCCCNc2nc3ccccc3s2)c1`, the Potency entry with MCC-26, in the assay on MKL-1, in the assay with C33A, with CAOV3, in the assay with CASKI and with Es-2 was “inactive” throughout. In addition, the Potency result in the assay with HeLa, in the assay with JEG-3, in the assay with PA-1, in the assay on Tov-21-G and in the assay with Tov112D was “inactive” in each case.

As for `CCN(CC)CCCN(c1ccccc1)C1Cc2ccccc2C1`, the Potency entry in the assay with MCC-13, in the assay on MCC-26, in the assay on UISO, in the assay with CASKI, in the assay on Es-2 and in the assay on HeLa was “inactive” in each case. Besides, the Potency entry in the assay on JEG-3, in the assay on PA-1, with Tov-21-G and with Tov112D was “inactive” in each case.

As to `CCCCCCCC/C=C\CCCCCCCC(=O)NCc1ccc(O)c(OC)c1`, the Potency entry in the assay on MCC-13, in the assay with MCC-26, in the assay with CAOV3, with CASKI, with Es-2 and in the assay on HeLa was “inactive” in each case. The Potency entry in the assay on Hek293T, in the assay with JEG-3, in the assay with OV90, in the assay on SKOV3 and with Tov112D was “inactive” in each case. Moreover, the Potency with C33A was 7.94 µM (active).

On to `COCCCC/C(=N\OCCN)c1ccc(C(F)(F)F)cc1`, for which the Potency entry in the assay on Hek293T, in the assay on JEG-3, in the assay on PA-1, with Tov-21-G and with Tov112D was “inactive” each time.

For the molecule `C[N+](C)(C)CCCCCCCCCC[N+](C)(C)C`, the Potency entry in the assay with C33A, with CASKI, in the assay on Es-2, in the assay on HeLa, in the assay on Hek293T and with JEG-3 was “inactive” each time. Also, the Potency result in the assay on OV90, in the assay on PA-1, in the assay on SKOV3, with Tov-21-G and in the assay on Tov112D was “inactive” throughout. Also, the activity, negative = cell killing in [1] (setting [3]) is -8.43%; in assay [1] (setting [4]), -24.4%; in assay [1] (at 46 µM (top of the series), tumour line A), -24.5%; in assay [1] (setting [2]), -2.46%.

Take `CC(C)NCC(O)c1cc(O)cc(O)c1` (stereo unspecified): the Potency result with MCC-13, in the assay with MCC-26, in the assay with UISO, in the assay with WaGa, in the assay with C33A and in the assay with CAOV3 was “inactive” each time. Moreover, the Potency entry in the assay with CASKI, in the assay on Es-2, in the assay with Hek293T, in the assay on JEG-3, in the assay with OV90 and with PA-1 was “inactive” throughout. The Potency result in the assay with SKOV3, with Tov-21-G and in the assay with Tov112D was “inactive” in each case. Also, the figures for the activity, negative = cell killing in assay [1] (setting [3]), in [1] (setting [4]) and in [1] (setting [2]) were -18.9%, 17.6% and -22.7%, respectively.

For the molecule `CC1=C(C)C(=O)C(CCCCC#CCCCC#CCO)=C(C)C1=O`, the Potency entry in the assay with MCC-13, with MCC-26, in the assay on CAOV3, with CASKI, in the assay with Es-2 and in the assay on HeLa was “inactive” each time. Moreover, the Potency entry in the assay on JEG-3, with OV90, in the assay with PA-1, in the assay on SKOV3, in the assay on Tov-21-G and in the assay with Tov112D was “inactive” throughout. For the same molecule, the Potency is 26.6 µM (active) in the assay on MKL-2 and 21.1 µM (active) in the assay with WaGa.
